In the supplement of paper PMC12636033:
± gives the standard deviation of the averaged measurements. The full ranking holds about 33,000 sequences; the median of “E-score (rank enrichment, -0.5 to 0.5)” is about -0.0043, and the highest 2% start at about 0.24. Shown is part of a subset that was picked to be rich in the highest values.

What follows are sequences tested on 2Sp-muMax20 (muMax20 with two 2,6-bis(methyl)pyridine Cys staples) (assay: PBM 8-mer E-score (E-score (rank enrichment, -0.5 to 0.5)); higher = stronger preferential binding).
Method: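 Protein binding microarray (universal PBM chip covering all 10-mers in fixed probe flanks) with chemically synthesized human Max(13-93) bHLH-LZ analogs (not full-length Max) bearing noncanonical residues (hArg, Tha, Aib, Nle at 65) and aromatic Cys staples. Read-out per 8-mer (and its reverse complement): E-score (rank-based enrichment, -0.5 to 0.5) and Z-score of median probe intensity.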

Row | Sequence | PBM 8-mer E-score
1 | ATGAGGGA | 0.0977 ± 0.073
2 | ACTGACTA | -0.00544 ± 0.014
3 | CTTAACTA | 0.092 ± 0.0028
4 | ACAATAAT | 0.275 ± 0.043
5 | GTGTATTA | 0.239 ± 0.069
6 | AGGGTGGA | -0.0107 ± 0.009
7 | CATAATAC | 0.249 ± 0.028
8 | AAAATCAG | 0.0292 ± 0.03
9 | AAATACTA | 0.183 ± 0.026
10 | ACCCCACA | 0.239 ± 0.02
11 | GCGTAGGA | 0.112 ± 0.03
12 | ATTTGTTC | 0.106 ± 0.018
13 | CAATAACG | 0.0434 ± 0.0082
14 | CATGGGCC | -0.227 ± 0.033
15 | GTTCCTCA | -0.0919 ± 0.021
16 | CCAGCAGA | -0.0671 ± 0.018
17 | CCCCCGAA | -0.24 ± 0.13
18 | ACTGCTTC | -0.0855 ± 0.012
19 | GATTCCCA | 0.0167 ± 0.092
20 | ATATAAAC | 0.315 ± 0.054
21 | CATAGCAC | 0.301 ± 0.019
22 | ACCCTCCC | 0.26 ± 0.043
23 | GCATGTGA | 0.183 ± 0.082
24 | ACGCACAA | 0.0234 ± 0.071
25 | CGACTGGC | -0.148 ± 0.052

Row | Sequence | PBM 8-mer E-score
26 | CTAGAATA | 0.108 ± 0.076
27 | CGCCCCAA | 0.3051 ± 0.0025
28 | AGACGTGC | -0.145 ± 0.021
29 | CGCAAATC | -0.0745 ± 0.17
30 | CTTATAAG | 0.0331 ± 0.11
31 | TCCGAAAA | -0.0537 ± 0.063
32 | ATCGATAA | 0.00019 ± 0.013
33 | CCCCGAAG | -0.126 ± 0.04
34 | ACCCCAAT | 0.248 ± 0.017
35 | AGTATATC | -0.0248 ± 0.067
36 | ATTATACG | 0.125 ± 0.014
37 | AGTTGGTC | -0.13 ± 0.083
38 | AAACGGCC | 0.2844 ± 0.0015
39 | CCCACTTC | 0.00615 ± 0.027
40 | CCATTTCG | -0.131 ± 0.16
41 | CCCAAAGC | -0.158 ± 0.047
42 | CACGCGAA | 0.0343 ± 0.011
43 | CAGCTGGC | 0.00279 ± 0.062
44 | ATAACACG | 0.269 ± 0.011
45 | AAGGTGAT | 0.157 ± 0.033
46 | CTATGTGA | 0.148 ± 0.044
47 | CCATAATC | 0.159 ± 0.019
48 | AAAAGAAA | 0.0569 ± 0.052
49 | ACTCTAGC | -0.0888 ± 0.0064
50 | GATCATGA | 0.139 ± 0.016

Row | Sequence | PBM 8-mer E-score
51 | CGTGGAAA | 0.257 ± 0.038
52 | ATCGGCCG | -0.187 ± 0.13
53 | TAATCCAA | 0.256 ± 0.031
54 | CTACAAAA | 0.0122 ± 0.043
55 | ATTTATGA | 0.149 ± 0.03
56 | CTAAATTA | -0.0028 ± 0.045
57 | GACGAGCA | 0.0874 ± 0.014
58 | ACACGTGC | 0.407 ± 0.024
59 | ATGTTTTA | 0.0882 ± 0.015
60 | AACCCATG | 0.139 ± 0.032
61 | AATGACAA | 0.179 ± 0.025
62 | ACGTGTCA | 0.139 ± 0.031
63 | ATGGCGTC | -0.112 ± 0.017
64 | ATGCGCCG | -0.102 ± 0.045
65 | ACATGGGG | 0.246 ± 0.072
66 | AGTCATAA | 0.037 ± 0.035
67 | CAATATGC | 0.128 ± 0.021
68 | CGTTACGC | -0.173 ± 0.044
69 | ACGTATAA | 0.125 ± 0.024
70 | AGAGGCAG | -0.125 ± 0.069
71 | CTAACCAA | -0.0414 ± 0.074
72 | GAGACCCA | -0.1 ± 0.07
73 | CACTAGTA | 0.107 ± 0.1
74 | CAATAATG | 0.0692 ± 0.049
75 | CTGTATCC | 0.236 ± 0.0094

Row | Sequence | PBM 8-mer E-score
76 | CTAATTAC | 0.108 ± 0.024
77 | TATCAGGA | 0.0871 ± 0.048
78 | AACGCGAG | 0.0185 ± 0.046
79 | AGCATGCT | 0.332 ± 0.036
80 | CAACCTCC | -0.00017 ± 0.065
81 | AGCAACAG | -0.0291 ± 0.074
82 | CTCATGAC | 0.0229 ± 0.022
83 | AGATGTTG | -0.146 ± 0.015
84 | CTCGGTGC | -0.163 ± 0.12
85 | ATTAATTG | 0.157 ± 0.057
86 | AAGCGTGG | 0.0965 ± 0.049
87 | ATACGTGA | -0.0748 ± 0.062
88 | GCTGTTCA | 0.0277 ± 0.084
89 | CCCGGCGC | -0.17 ± 0.023
90 | ATCCAGTA | 0.134 ± 0.028
91 | ACCAATAC | 0.139 ± 0.021
92 | GATAACTA | 0.245 ± 0.029
93 | AATATATT | 0.2823 ± 0.0018
94 | AGCCCATA | 0.238 ± 0.035
95 | ACCCGCCG | 0.131 ± 0.01
96 | AAACGGCT | -0.108 ± 0.055
97 | CGGCGGCA | -0.192 ± 0.016
98 | AACGTGGA | 0.0553 ± 0.0092
99 | CATATATA | 0.277 ± 0.012
100 | ACCGCGTG | 0.284 ± 0.038

Row | Sequence | PBM 8-mer E-score
101 | AAGACTAA | 0.0726 ± 0.081
102 | AAGGGTTG | 0.0285 ± 0.053
103 | GTAAACTA | 0.175 ± 0.032
104 | CCAAGGGG | -0.104 ± 0.046
105 | ATATATAA | 0.328 ± 0.032
106 | ATATGAGC | 0.148 ± 0.011
107 | ACTATAAG | 0.147 ± 0.011
108 | ACAATAAA | 0.256 ± 0.012
109 | AACCATTA | 0.293 ± 0.0072
110 | ATATCAGA | 0.0984 ± 0.019
111 | AATATGGT | 0.0878 ± 0.052
112 | CTAAAAGC | -0.0267 ± 0.036
113 | GATGCACA | 0.0774 ± 0.012
114 | ATTTTCAC | 0.0326 ± 0.0074
115 | CAATATGA | 0.189 ± 0.055
116 | CGGGGACA | -0.0692 ± 0.1
117 | CCATCATA | 0.153 ± 0.082
118 | CTGGCAAG | -0.0269 ± 0.07
119 | TACGCGTA | 0.0583 ± 0.054
120 | AGATTGTC | -0.0414 ± 0.0031
121 | AGGAGGGC | -0.104 ± 0.14
122 | GCCTTGAC | -0.0306 ± 0.049
123 | ATACAGCA | 0.2373 ± 0.0021
124 | ATTATACC | 0.238 ± 0.031
125 | ATGGTAAT | 0.0649 ± 0.056

Row | Sequence | PBM 8-mer E-score
126 | ATTTGGGC | 0.119 ± 0.05
127 | AAGCTGAT | 0.294 ± 0.012
128 | CGTCCGCA | -0.0773 ± 0.074
129 | AATAGTGA | -0.033 ± 0.029
130 | CGAATGCC | -0.0493 ± 0.096
131 | CATGTTAG | 0.111 ± 0.049
132 | GTAACAAC | 0.00768 ± 0.059
133 | AAATAGGG | 0.208 ± 0.0056
134 | TTCTAAAA | -0.19 ± 0.05
135 | GATATATC | 0.102 ± 0.037
136 | TGTTTAAA | 0.278 ± 0.015
137 | ACGAAGAA | 0.16 ± 0.06
138 | GTATTATA | 0.259 ± 0.053
139 | CATACGTC | 0.0118 ± 0.0042
140 | ACGTGATA | 0.222 ± 0.02
141 | AAAGTTTA | 0.206 ± 0.054
142 | AAATACGT | 0.112 ± 0.06
143 | GCAAATAC | 0.0657 ± 0.013
144 | AGACAATC | 0.0678 ± 0.067
145 | ATATTATG | 0.274 ± 0.083
146 | TCATGTAA | 0.0907 ± 0.036
147 | ACGCGCGC | 0.206 ± 0.0084
148 | GATGTTTA | 0.0541 ± 0.02
149 | GTTATAAA | 0.154 ± 0.051
150 | TATGCGCA | 0.267 ± 0.026

Row | Sequence | PBM 8-mer E-score
151 | GAATATTA | 0.22 ± 0.026
152 | CCCCTCCG | -0.0068 ± 0.12
153 | CCCATGCG | 0.0929 ± 0.051
154 | AGCGCAAT | -0.0106 ± 0.054
155 | CATGTTTC | 0.0659 ± 0.0045
156 | AATGGCAA | 0.00112 ± 0.089
157 | GATCTTGA | 0.263 ± 0.086
158 | ACACGTAG | -0.0191 ± 0.055
159 | AAGGATAT | 0.0821 ± 0.052
160 | CTCCCCAA | 0.309 ± 0.0081
161 | AGAGTCGC | 0.0183 ± 0.052
162 | ACATTATG | 0.147 ± 0.1
163 | ACTCCCCT | 0.182 ± 0.027
164 | AGGATTTG | -0.0789 ± 0.0065
165 | CCAGAGCC | 0.0426 ± 0.067
166 | AGATTGCA | 0.0232 ± 0.053
167 | TCATACGA | 0.214 ± 0.047
168 | TCTGAAAA | -0.037 ± 0.13
169 | AAGCCATT | -0.0452 ± 0.016
170 | CCCCTCCA | 0.236 ± 0.033
171 | AATACGTA | 0.206 ± 0.064
172 | CAGCACTC | 0.0109 ± 0.049
173 | TTACGTAA | 0.2354 ± 0.0003
